# From PubChem BioAssay
# Activity calls are given as the source filed them. Unless noted, no rule for the calls is given here.
# Key:
# [1] = tested on: Wnt5a (protein binding on small-molecule microarray); test: Wnt5a binders on small-molecule microarray, primary screen, biophysical, 635/667 nm fluorescence (AID 1142); conditions: 635 nm fluorescence, higher = more signal;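 also: fluorescence read at 667 nm with signal to noise per printed feature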
# [2] = cell viability in Huh7 cells, primary screen, cytotoxicity control for HCV replication inhibitor project, CellTiter-Glo luminescence, basal, 48 h (AID 1143); conditions: Huh7 HCV replicon, higher = more signal, called active from +8 up or from −8 down;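 also: Huh7 hepatoma cells carrying a hepatitis C replication reporter with no stimulus; test concentration not given here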
# [3] = P. aeruginosa biofilm formation inhibitors, primary screen, PAO1 strain, BacTiter-Glo luminescence, LB-PBS (AID 1144); conditions: 12 h, higher = more signal
# [4] = CREB reporter modulators without forskolin, primary screen, cell-based, PC12, CRE-LacZ reporter, unstimulated (AID 1145); conditions: no forskolin, luminescence, 4.5 h, higher = more signal, called active from +8 up or from −8 down
# [5] = CREB reporter modulators under forskolin, primary screen, cell-based, PC12, CRE-LacZ reporter, forskolin-stimulated (AID 1146); conditions: luminescence, 4.5 h, higher = more signal, called active from +8 up or from −8 down;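 also: PC12 cells with 6xCRE LacZ reporter stimulated by forskolin 10 µM; beta-galactosidase reporter signal reflecting CREB driven transcription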
# [6] = molecular target: Streptavidin (Streptomyces avidinii) (UniProt P22629); test: streptavidin binders on small-molecule microarray, primary screen, artefact control for SMM compound annotation, biophysical, 635/667 nm fluorescence (AID 1147); conditions: streptavidin binding, higher = more signal;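 also: signal reflects streptavidin binding to arrayed compounds as a control protein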
# [7] = small-molecule binders of probe aInhba, primary screen, biochemical, small-molecule microarray, 635/667 nm fluorescence (AID 1148); conditions: higher = more signal;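 also: score merges 667nm spot fluorescence with signal-to-noise for antibody binding to printed compounds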
# Torsin-1A (Homo sapiens) [8] = molecular target: Torsin-1A (Homo sapiens) (UniProt O14656); test: torsin A binders from cell lysate, primary screen, small-molecule microarray, wild-type, 635/667 nm (AID 1149); conditions: COS7 hTOR1A-WT lysate, 635 nm fluorescence, higher = more signal
# Torsin-1A (Homo sapiens) [9] = molecular target: Torsin-1A (Homo sapiens) (UniProt O14656); test: small-molecule binders of mutant TOR1A in lysate, primary screen, cell lysate, small-molecule microarray, COS7 lysate, 635/667 nm fluorescence (AID 1150); conditions: COS7 hTOR1A mutant lysate, 635 nm fluorescence, higher = more signal;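 also: score pools 667 nm emission and signal to noise measuring lysate protein binding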
# [10] = tested on: Sonic hedgehog protein (Shh); test: small-molecule binders of Shh protein, primary screen, biochemical, small-molecule microarray, 635/667 nm fluorescence (AID 1151); conditions: small-molecule microarray binding, 635 nm fluorescence; higher = more signal;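 also: Shh protein binding to compounds spotted on small-molecule microarray slides; score combines spot fluorescence intensity with signal-to-noise across triplicate slides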
# [11] = E. coli DRC41 culture turbidity changes, primary screen, E. coli filamentation inducer project, strain DRC41, OD650, 48 h (AID 1152);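 also: E. coli MC1000 strain DRC41 lacking acrAB efflux pump and sulA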; conditions: E. coli DRC41 (acrAB sulA), higher = more signal, called active from +8 up or from −8 down
# [12] = small-molecule binders of probe aLefty1, primary screen, biochemical, small-molecule microarray, 635/667 nm fluorescence (AID 1153); conditions: higher = more signal;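 also: score merges spot fluorescence with signal-to-noise ratio from the scanned slide images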
# [13] = PSAC antagonists in infected red cells, primary screen, cell-based, P. falciparum Indochina, OD700, 1 h (AID 1154); conditions: P. falciparum Indochina infected RBC osmotic lysis, higher = more signal, called active from +8 up or from −8 down
# [14] = PSAC antagonists in infected red cells, primary screen, cell-based, P. falciparum Indochina, OD700, 2 h (AID 1155);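 also: lysis reports solute entry through the parasite surface anion channel PSAC; channel blockers reduce lysis of infected cells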; conditions: P. falciparum Indochina infected erythrocytes, osmotic lysis OD700; higher = more signal, called active from +8 up or from −8 down
# [15] = osmotic lysis modulators in infected erythrocytes, primary screen, PSAC antagonist project, cell-based, P. falciparum Indochina, OD700, 3 h (AID 1156); conditions: higher = more signal, called active from +8 up or from −8 down
# [16] = PSAC antagonists in infected red cells, primary screen, cell-based, P. falciparum Indochina, OD700, 18 h (AID 1157); conditions: P. falciparum Indochina infected erythrocytes, osmotic lysis OD700, 18 h; higher = more signal, called active from +8 up or from −8 down
# [17] = modulators of S6 phosphorylation in cells, primary screen, cell-based, A549, cytoblot, luminescence, serum-stimulated (AID 1158); conditions: A549 phospho-S6 cytoblot, 5 h, higher = more signal;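 also: serum-stimulated A549 lung adenocarcinoma cells; signal is phosphorylated S6 detected by cytoblot immunostaining with HRP secondary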
# [18] = molecular target: NADPH oxidase 2 (Homo sapiens) (UniProt P04839); test: NOX2-dependent H2O2 signal modulators, primary screen, NOX inhibitor project, cell-based, HEK293-NOX2, PMA-stimulated, Amplex Red fluorescence (AID 1159); conditions: 45 min, higher = more signal, called active from +8 up or from −8 down; also: test concentration not given here
# [19] = molecular target: NADPH oxidase 4 (Homo sapiens) (UniProt Q9NPH5); test: NOX4-dependent H2O2 signal modulators, primary screen, NOX inhibitor project, cell-based, HEK293-NOX4, tetracycline-induced, Amplex Red fluorescence (AID 1160); conditions: 45 min, higher = more signal, called active from +8 up or from −8 down
# [20] = molecular target: NADPH oxidase 5 (Homo sapiens) (UniProt Q96PH1); test: NOX5-dependent H2O2 signal modulators, primary screen, NOX inhibitor project, cell-based, HEK293-NOX5, Amplex Red fluorescence (AID 1161); conditions: HEK293-NOX5, ionomycin, 45 min, higher = more signal
# NADPH oxidase 5 (Homo sapiens), sequence (Q96PH1 whole entry, looked up): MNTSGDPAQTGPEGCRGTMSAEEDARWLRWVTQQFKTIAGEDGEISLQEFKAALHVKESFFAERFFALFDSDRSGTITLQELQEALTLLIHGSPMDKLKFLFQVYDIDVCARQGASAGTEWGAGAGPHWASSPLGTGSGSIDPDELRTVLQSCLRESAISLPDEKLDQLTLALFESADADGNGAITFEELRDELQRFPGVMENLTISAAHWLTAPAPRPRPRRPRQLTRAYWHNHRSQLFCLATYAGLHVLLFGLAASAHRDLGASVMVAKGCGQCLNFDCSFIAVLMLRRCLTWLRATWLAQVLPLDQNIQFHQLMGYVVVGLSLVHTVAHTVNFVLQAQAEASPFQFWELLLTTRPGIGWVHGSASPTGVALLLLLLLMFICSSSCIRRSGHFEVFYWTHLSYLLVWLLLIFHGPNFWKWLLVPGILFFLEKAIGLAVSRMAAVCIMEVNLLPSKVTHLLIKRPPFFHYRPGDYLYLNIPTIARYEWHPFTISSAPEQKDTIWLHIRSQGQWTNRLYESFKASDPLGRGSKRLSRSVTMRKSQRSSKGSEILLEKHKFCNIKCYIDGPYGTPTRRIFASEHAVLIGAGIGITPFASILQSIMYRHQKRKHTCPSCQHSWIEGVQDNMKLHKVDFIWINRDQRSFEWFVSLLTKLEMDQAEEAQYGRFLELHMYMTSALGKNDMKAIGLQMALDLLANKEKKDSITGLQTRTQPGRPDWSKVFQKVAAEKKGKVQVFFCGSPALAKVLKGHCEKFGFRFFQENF
# Streptavidin (Streptomyces avidinii), sequence (P22629 whole entry, looked up): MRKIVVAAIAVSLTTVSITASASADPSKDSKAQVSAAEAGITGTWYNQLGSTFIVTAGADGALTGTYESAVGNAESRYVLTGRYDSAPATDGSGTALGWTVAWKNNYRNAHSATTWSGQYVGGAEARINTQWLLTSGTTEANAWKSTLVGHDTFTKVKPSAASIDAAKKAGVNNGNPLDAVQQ
# NADPH oxidase 2 (Homo sapiens), sequence (P04839 whole entry, looked up): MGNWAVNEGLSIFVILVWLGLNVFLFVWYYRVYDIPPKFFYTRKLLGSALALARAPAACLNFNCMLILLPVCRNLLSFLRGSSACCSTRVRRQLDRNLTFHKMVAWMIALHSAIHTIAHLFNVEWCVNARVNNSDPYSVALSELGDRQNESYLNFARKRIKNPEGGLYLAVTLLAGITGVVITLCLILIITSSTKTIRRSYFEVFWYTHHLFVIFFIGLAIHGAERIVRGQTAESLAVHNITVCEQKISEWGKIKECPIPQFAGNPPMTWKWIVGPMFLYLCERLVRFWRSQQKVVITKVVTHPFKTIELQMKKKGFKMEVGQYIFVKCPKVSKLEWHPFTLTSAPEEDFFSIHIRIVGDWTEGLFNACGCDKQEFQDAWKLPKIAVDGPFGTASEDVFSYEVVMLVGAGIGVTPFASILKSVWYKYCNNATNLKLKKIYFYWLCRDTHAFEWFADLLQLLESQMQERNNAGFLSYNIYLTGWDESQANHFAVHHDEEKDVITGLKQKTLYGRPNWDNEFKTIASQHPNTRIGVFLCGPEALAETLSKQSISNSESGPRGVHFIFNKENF
# Torsin-1A (Homo sapiens), sequence (O14656 whole entry, looked up): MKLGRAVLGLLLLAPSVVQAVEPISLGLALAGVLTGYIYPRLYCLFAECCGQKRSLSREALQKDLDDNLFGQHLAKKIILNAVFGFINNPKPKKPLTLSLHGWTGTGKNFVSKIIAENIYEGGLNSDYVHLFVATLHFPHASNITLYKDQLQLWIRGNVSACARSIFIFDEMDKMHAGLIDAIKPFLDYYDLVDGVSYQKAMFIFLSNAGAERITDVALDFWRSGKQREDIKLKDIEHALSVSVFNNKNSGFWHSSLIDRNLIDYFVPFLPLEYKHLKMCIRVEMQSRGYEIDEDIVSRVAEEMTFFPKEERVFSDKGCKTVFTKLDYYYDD
# NADPH oxidase 4 (Homo sapiens), sequence (Q9NPH5 whole entry, looked up): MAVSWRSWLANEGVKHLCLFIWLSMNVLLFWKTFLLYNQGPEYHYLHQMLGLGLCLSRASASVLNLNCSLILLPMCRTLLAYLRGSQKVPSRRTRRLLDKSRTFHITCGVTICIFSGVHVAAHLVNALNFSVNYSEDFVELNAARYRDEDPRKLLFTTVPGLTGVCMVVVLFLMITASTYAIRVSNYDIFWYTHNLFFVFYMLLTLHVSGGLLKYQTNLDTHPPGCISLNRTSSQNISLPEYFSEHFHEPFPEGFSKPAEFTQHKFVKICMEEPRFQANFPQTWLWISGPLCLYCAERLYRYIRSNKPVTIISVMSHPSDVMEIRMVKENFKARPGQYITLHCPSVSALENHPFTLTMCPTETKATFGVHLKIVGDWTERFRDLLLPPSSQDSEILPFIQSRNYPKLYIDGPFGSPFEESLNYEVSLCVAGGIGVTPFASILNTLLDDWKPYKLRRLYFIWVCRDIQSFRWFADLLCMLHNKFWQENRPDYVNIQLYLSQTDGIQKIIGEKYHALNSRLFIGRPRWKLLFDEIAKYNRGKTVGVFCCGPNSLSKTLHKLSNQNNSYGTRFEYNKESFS
SMILES,composite z-score [1],z-score [2],z-score [3],z-score [4],z-score [5],composite z-score [6],composite z-score [7],composite z-score (Torsin-1A (Homo sapiens) [8]),composite z-score (Torsin-1A (Homo sapiens) [9]),composite z-score [10],z-score [11],composite z-score [12],z-score [13],z-score [14],z-score [15],z-score [16],z-score [17],z-score [18],z-score [19],z-score [20]
C=C(CCCC)/C(=C/C[C@H](OC(=O)c1ccncc1)c1ccc(OCCO)cc1)c1cc(C(=O)OC)ccc1OC,0.355,-4.81 (inactive),0.282 (inactive),5.11 (inactive),-0.366 (inactive),0.0399,0.0104,0.404,0.102,1.96,0.695 (inactive),-0.103,20.9 (active),1.88 (inactive),2.24 (inactive),-0.722 (inactive),0.769,-1.96 (inactive),-1.3 (inactive),-2.54
C=CCC(OC(C)=O)[C@@H]1[C@@H](N(Cc2ccc(-c3ccccc3)cc2)C(=O)Cc2ccc(F)cc2)c2cc(OCCCO)ccc2N1C(=O)c1ccc2ccccc2c1 (stereo not given in full),-0.121,0.0038 (inactive),0.197 (inactive),0.819 (inactive),0.601 (inactive),-0.0075,0.0464,-0.287,-0.0056,0.627,0.185 (inactive),0.193,-0.0408 (inactive),0.345 (inactive),-0.348 (inactive),0.703 (inactive),-0.0772,0.719 (inactive),0.587 (inactive),1.82
O=C1C[C@@](C(=O)NCc2ccccc2)(c2ccc([N+](=O)[O-])cc2)[C@@H](c2ccc(CO)cc2)N1CC12CC3CC(CC(C3)C1)C2,0.38,-4.73 (inactive),0.657 (inactive),0.674 (inactive),-0.841 (inactive),-0.243,-0.189,0.352,0.368,1.99,0.874 (inactive),-0.287,5.33 (inactive),0.786 (inactive),3.76 (inactive),0.674 (inactive),-0.0355,0.208 (inactive),-0.821 (inactive),1.1
CC(=O)Nc1cc(Br)ccc1C(=O)NCc1ccccc1,-0.0375,-0.798 (inactive),0.0338 (inactive),-0.348 (inactive),-1.14 (inactive),0.725,-0.0963,-0.0164,-0.0323,-0.24,-0.813 (inactive),-0.0929,3.88 (inactive),0.423 (inactive),0.0319 (inactive),0.229 (inactive),-0.283,-0.714 (inactive),-0.427 (inactive),-0.393
COc1cc2c(cc1O)C(c1cccs1)N(Cc1ccc([N+](=O)[O-])o1)CC2 (stereo not given),0.207,-1.37 (inactive),-0.371 (inactive),0.209 (inactive),-0.543 (inactive),1.32,0.167,0.426,-0.155,-0.951,1.9 (inactive),0.0161,25.1 (active),7.24 (inactive),-0.39 (inactive),-0.628 (inactive),1.23,-4.4 (inactive),-2.58 (inactive),-2.92
NCCCCCNC(=O)[C@H]1C[C@H]2C(=O)N[C@@H](Cc3ccccc3)C(=O)N2[C@H]1c1cccc(OCCO)c1,-0.0768,-0.535 (inactive),-0.2 (inactive),1.49 (inactive),-0.389 (inactive),0.951,0.205,0.5,0.71,0.102,0.545 (inactive),1.17,3.99 (inactive),0.812 (inactive),-0.685 (inactive),0.325 (inactive),-0.136,1.38 (inactive),0.875 (inactive),0.434
O=C1NC(=O)C2C1C=CC(C(O)C1CC=CCC1)N2Nc1ccccn1 (stereo not given),0.524,0.607 (inactive),-0.893 (inactive),-0.329 (inactive),0.383 (inactive),0.0992,-0.0645,0.153,-0.0899,0.682,-0.629 (inactive),-0.0172,-0.158 (inactive),-0.0567 (inactive),0.0677 (inactive),0.288 (inactive),-0.259,-2.27 (inactive),-2.52 (inactive),-1.61
CC(C)[Si](C#CCCCC#N)(Oc1ccccc1Br)C(C)C,0.0696,-0.0761 (inactive),0.0648 (inactive),-0.519 (inactive),-0.0887 (inactive),0.525,-0.15,0.42,0.222,0.544,-0.4 (inactive),-0.104,0.614 (inactive),1.01 (inactive),-0.494 (inactive),0.823 (inactive),-0.49,-0.273 (inactive),-0.161 (inactive),-0.18
